PubChem BioAssay
The source made the active and inactive calls.

Tests used:
[1] = tested on: PRMT1 (protein arginine N-methyltransferase 1); experiment: PRMT1 binders on small-molecule microarrays, primary screen, biochemical, small-molecule microarray, 635 nm fluorescence (AID 1088); conditions: small-molecule microarray binding, higher = more signal;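 note: binding of Prmt1 protein to compounds spotted on small-molecule microarray slides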
[2] = yeast growth modulation, basal conditions, primary screen, YJM789 clinical isolate, OD600, 24 h (AID 1089);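 note: growth of clinical yeast isolate S. cerevisiae YJM 789 seeded 1000 cells per well; test concentration not given here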; conditions: S. cerevisiae YJM789 growth, higher = more signal, called active from +8 up or from −8 down
[3] = fission yeast growth modulation, primary screen, strain 972, OD600, 24 h, no modulator (AID 1090);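 note: basal condition with compound alone and no growth modifier present; test concentration not given here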; conditions: S. pombe 972 growth, higher = more signal, called active from +8 up or from −8 down
[4] = S. cerevisiae growth modulation with rapamycin, primary screen, strain BY4716, OD600, 96 h (AID 1091); conditions: higher = more signal, called active from +8 up or from −8 down; note: test concentration not given here
[5] = target: Torsin-1A-interacting protein 2 (Homo sapiens) (UniProt Q8NFQ8); experiment: LULL1 binders on small-molecule microarray, primary screen, cell lysate, human LULL1 lysate, 635/667 nm fluorescence (AID 1092); conditions: hLULL1 lysate binding, 635 nm fluorescence, higher = more signal;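 note: probe is lysate of COS7 cells overexpressing human LULL1; score merges per-feature 667 nm fluorescence with signal-to-noise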
[6] = E. coli growth modulation, two-sided OD650, primary screen, E. coli filamentation project, strain DRC41, 24 h (AID 1093); conditions: OD650, 24 h, higher = more signal, called active from +8 up or from −8 down;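 note: MC1000 strain lacking acrAB efflux and sulA so SOS filamentation is blocked; test concentration not given here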
[7] = small-molecule microarray binders of probe aLefty2, primary screen, biochemical, biotinylated probe, 635/667 nm fluorescence (AID 1094); conditions: higher = more signal;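 note: score merges spot fluorescence near 667 nm with spot signal-to-noise ratio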
[8] = tested on: Noggin (protein binding on small-molecule microarray); experiment: Noggin binders on small-molecule microarray, primary screen, biochemical, 635/667 nm fluorescence (AID 1095); conditions: 635 nm fluorescence, higher = more signal;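 note: score merges 667 nm feature fluorescence with signal to noise over triplicate slides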
[9] = target: Neurogenic locus notch homolog protein 3 (Homo sapiens) (UniProt Q9UM47); experiment: NOTCH3 binders on small-molecule microarray, primary screen, biochemical, 635/667 nm fluorescence (AID 1096); conditions: NOTCH3 binding, 635 nm fluorescence, higher = more signal
[10] = small-molecule microarray binders of probe aEGFR, primary screen, biochemical, biotinylated probe, 635/667 nm fluorescence (AID 1097); conditions: higher = more signal;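 note: probe is a biotinylated anti-EGFR antibody binding compounds printed on slides; score combines fluorescence near 667 nm and signal to noise of each spot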
[11] = tested on: Plasmodium falciparum Sir2 (PF13_0152, Sir2A); experiment: pfSir2 binders on small-molecule microarrays, primary screen, biochemical, small-molecule microarray, 635 nm fluorescence (AID 1098); conditions: small-molecule microarray binding, fluorescence 635 nm; higher = more signal;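 note: score merges spot fluorescence intensity with its signal-to-noise ratio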
[12] = small-molecule microarray binders of probe aDKK1, primary screen, biochemical, biotinylated probe, 635/667 nm fluorescence (AID 1099); conditions: higher = more signal;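 note: score merges 667nm spot fluorescence with signal to noise across triplicate slides; reference of the scale not given here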
[13] = small-molecule microarray binders of probe aCHRDL2, primary screen, biochemical, biotinylated probe, 635/667 nm fluorescence (AID 1100); conditions: higher = more signal
[14] = splicing luciferase reporter signal modulators, primary screen, spliceosome inhibition project, cell-based, HEK293, splice +/- reporter (AID 1101); conditions: luminescence, 24 h, higher = more signal, called active from +8 up or from −8 down;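 note: HEK293 cells carrying a splicing-competent luciferase reporter gene; test concentration not given here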
[15] = target: Fibroblast growth factor 10 (Homo sapiens) (UniProt O15520); experiment: FGF10 binders on small-molecule microarrays, primary screen, biochemical, small-molecule microarray, 635 nm fluorescence (AID 1102); conditions: FGF10 binding, fluorescence 635 nm, higher = more signal
[16] = tested on: glycogen synthase kinase-3 (GSK3A per assay name; protocol says GSK3B); experiment: GSK3 binders on small-molecule microarrays, primary screen, biochemical, small-molecule microarray, 635 nm fluorescence, GSK3A (AID 1103); conditions: small-molecule microarray binding, fluorescence 635 nm; higher = more signal; note: the record names both GSK3A and GSK3B
[17] = target: Epidermal growth factor receptor (Homo sapiens) (UniProt P00533); experiment: EGFR binders on small-molecule microarrays, primary screen, biochemical, small-molecule microarray, 635 nm fluorescence (AID 1104); conditions: EGFR binding, higher = more signal;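 note: score merges 667 nm emission intensity with spot signal to noise over triplicate slides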
[18] = target: Follistatin-related protein 3 (Homo sapiens) (UniProt O95633); experiment: FSTL3 binders on small-molecule microarrays, primary screen, biochemical, small-molecule microarray, 635 nm fluorescence (AID 1105); conditions: FSTL3 binding, higher = more signal;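 note: score merges emission near 667 nm and signal to noise per printed spot across three slides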
[19] = target: Dickkopf-related protein 1 (Homo sapiens) (UniProt O94907); experiment: DKK1 binders on small-molecule microarrays, primary screen, biochemical, small-molecule microarray, 635 nm fluorescence scan (AID 1106); conditions: DKK1 binding, higher = more signal;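 note: score merges emission near 667 nm with signal to noise over three replicate slides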
[20] = tested on: Inhibin beta A chain (activin A); experiment: INHBA (activin A) binders on microarrays, primary screen, biochemical, small-molecule microarray, 635 nm fluorescence scan (AID 1107); conditions: small-molecule microarray binding, higher = more signal;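 note: mouse activin A protein probed at 4.33 µg/mL on printed slides; score merges bound-protein fluorescence near 667 nm with spot signal-to-noise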

Sequence of Neurogenic locus notch homolog protein 3 (Homo sapiens) (Q9UM47 whole entry, looked up): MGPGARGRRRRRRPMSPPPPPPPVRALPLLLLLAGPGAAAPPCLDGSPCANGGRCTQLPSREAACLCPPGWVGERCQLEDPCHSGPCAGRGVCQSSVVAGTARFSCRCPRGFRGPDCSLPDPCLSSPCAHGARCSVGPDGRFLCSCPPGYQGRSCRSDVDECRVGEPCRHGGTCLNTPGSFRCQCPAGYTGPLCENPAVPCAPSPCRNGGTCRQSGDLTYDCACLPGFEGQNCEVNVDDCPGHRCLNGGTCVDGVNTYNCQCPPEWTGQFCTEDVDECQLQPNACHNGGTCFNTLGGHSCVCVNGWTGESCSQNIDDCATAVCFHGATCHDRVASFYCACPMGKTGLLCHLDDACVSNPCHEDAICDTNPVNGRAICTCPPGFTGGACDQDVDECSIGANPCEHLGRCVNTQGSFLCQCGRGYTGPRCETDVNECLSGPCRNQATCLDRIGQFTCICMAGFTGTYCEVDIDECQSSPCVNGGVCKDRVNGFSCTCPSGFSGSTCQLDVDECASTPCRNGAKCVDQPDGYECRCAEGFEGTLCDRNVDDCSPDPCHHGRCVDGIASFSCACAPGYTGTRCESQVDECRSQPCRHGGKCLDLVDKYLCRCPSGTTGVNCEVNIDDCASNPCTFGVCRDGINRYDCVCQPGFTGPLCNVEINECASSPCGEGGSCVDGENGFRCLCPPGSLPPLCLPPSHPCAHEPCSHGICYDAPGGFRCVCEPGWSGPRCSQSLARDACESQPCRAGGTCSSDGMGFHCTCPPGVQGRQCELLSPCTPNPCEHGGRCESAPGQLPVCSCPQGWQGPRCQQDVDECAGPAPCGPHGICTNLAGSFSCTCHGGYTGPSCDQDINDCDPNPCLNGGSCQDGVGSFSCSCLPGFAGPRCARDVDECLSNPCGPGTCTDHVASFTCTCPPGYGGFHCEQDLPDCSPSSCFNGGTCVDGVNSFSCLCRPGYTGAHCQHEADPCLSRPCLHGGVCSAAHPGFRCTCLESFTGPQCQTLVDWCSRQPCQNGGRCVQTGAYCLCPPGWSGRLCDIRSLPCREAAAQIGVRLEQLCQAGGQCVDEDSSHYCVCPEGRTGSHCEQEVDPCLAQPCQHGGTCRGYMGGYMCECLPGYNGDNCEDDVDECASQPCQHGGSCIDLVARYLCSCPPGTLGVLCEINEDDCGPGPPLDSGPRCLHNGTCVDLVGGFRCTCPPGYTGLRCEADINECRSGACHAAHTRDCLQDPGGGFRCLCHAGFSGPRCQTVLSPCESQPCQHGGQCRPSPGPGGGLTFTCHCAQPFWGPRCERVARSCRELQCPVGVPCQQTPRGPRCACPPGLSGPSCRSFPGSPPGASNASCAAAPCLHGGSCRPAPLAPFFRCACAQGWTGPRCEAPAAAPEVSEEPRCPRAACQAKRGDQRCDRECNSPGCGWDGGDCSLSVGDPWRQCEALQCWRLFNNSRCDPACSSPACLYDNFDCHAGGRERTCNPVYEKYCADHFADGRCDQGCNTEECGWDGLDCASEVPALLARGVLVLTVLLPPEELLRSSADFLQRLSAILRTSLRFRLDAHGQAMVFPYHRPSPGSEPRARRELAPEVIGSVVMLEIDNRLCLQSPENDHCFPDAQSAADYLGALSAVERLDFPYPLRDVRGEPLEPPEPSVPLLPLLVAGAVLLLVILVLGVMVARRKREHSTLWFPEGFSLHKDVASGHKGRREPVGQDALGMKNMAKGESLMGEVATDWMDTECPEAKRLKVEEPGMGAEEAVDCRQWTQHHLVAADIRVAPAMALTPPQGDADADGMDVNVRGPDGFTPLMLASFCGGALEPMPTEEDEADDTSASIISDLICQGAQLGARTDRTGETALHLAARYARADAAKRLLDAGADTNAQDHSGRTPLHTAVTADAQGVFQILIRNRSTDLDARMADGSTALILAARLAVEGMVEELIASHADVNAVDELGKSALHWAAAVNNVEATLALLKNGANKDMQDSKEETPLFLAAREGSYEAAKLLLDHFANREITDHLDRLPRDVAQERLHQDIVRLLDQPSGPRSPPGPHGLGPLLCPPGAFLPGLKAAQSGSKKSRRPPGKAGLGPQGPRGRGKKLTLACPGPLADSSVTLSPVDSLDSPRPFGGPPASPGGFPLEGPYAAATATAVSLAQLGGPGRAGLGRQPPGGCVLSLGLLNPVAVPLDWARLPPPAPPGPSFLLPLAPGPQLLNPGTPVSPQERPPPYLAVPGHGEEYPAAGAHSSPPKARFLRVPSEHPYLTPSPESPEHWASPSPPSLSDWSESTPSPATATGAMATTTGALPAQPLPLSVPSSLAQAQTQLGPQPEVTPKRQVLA
Sequence of Torsin-1A-interacting protein 2 (Homo sapiens) (Q8NFQ8 whole entry, looked up): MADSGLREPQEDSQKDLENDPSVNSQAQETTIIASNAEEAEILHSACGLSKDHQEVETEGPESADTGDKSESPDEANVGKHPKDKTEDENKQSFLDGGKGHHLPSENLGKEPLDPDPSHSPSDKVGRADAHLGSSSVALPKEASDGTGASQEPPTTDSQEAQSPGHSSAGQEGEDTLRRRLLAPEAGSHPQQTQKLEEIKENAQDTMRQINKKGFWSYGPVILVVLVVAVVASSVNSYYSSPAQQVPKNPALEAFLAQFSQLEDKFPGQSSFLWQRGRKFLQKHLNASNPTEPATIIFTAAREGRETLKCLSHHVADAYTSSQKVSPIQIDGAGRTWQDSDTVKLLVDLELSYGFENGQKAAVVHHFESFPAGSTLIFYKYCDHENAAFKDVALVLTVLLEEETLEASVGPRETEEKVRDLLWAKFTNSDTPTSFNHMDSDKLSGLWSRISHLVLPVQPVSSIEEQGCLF
Sequence of Follistatin-related protein 3 (Homo sapiens) (O95633 whole entry, looked up): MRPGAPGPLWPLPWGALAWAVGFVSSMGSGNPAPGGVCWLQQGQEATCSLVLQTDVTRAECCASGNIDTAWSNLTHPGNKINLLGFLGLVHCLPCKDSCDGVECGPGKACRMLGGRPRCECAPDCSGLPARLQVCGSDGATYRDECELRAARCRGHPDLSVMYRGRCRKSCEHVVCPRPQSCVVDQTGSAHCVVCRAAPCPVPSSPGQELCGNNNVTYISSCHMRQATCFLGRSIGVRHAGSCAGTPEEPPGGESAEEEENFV
Sequence of Epidermal growth factor receptor (Homo sapiens) (P00533 whole entry, looked up): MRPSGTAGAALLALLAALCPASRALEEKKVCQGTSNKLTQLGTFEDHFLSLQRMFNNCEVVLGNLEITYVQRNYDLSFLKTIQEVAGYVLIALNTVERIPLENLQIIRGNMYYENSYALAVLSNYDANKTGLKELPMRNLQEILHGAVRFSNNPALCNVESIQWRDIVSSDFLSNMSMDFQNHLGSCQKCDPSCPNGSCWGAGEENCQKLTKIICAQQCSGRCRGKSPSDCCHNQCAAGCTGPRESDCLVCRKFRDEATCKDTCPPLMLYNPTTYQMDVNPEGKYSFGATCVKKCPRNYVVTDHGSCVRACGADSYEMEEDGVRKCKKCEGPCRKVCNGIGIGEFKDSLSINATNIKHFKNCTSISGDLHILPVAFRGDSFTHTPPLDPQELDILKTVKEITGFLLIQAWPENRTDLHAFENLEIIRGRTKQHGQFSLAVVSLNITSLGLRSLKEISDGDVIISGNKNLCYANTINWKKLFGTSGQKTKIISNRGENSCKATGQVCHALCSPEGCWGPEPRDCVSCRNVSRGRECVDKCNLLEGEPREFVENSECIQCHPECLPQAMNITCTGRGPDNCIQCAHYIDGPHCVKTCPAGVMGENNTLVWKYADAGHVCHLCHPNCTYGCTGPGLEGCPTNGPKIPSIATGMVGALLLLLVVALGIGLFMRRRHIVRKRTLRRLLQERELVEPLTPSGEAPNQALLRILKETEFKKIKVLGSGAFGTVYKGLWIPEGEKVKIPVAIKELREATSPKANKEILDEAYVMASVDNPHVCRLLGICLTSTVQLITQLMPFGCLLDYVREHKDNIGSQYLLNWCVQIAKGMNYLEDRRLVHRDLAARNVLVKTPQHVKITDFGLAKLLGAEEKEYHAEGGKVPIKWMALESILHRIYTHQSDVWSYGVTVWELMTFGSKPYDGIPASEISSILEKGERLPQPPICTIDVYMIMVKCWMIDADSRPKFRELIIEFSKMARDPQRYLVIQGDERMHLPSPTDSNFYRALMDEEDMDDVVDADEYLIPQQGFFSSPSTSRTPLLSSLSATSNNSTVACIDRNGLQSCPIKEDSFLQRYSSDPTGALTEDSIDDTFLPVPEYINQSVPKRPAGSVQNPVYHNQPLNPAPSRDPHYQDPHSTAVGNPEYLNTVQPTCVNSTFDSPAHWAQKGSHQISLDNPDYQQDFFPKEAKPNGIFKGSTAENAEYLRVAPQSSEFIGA
Sequence of Fibroblast growth factor 10 (Homo sapiens) (O15520 whole entry, looked up): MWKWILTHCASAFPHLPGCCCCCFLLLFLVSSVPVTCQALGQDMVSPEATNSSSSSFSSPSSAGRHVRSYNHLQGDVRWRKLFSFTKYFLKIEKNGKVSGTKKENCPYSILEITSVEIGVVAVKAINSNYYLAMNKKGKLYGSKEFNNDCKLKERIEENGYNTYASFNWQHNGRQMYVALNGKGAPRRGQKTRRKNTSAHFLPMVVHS
Sequence of Dickkopf-related protein 1 (Homo sapiens) (O94907 whole entry, looked up): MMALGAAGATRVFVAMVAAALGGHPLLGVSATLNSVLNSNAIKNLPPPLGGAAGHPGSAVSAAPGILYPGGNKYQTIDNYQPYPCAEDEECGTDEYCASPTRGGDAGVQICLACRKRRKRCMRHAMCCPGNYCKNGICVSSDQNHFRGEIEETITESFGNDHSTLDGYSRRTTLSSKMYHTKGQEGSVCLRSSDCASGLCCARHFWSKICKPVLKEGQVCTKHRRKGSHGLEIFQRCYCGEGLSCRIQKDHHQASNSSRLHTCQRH

| Structure (SMILES) | composite z-score [1] | z-score [2] | z-score [3] | z-score [4] | composite z-score [5] | z-score [6] | composite z-score [7] | composite z-score [8] | composite z-score [9] | composite z-score [10] | composite z-score [11] | composite z-score [12] | composite z-score [13] | z-score [14] | composite z-score [15] | composite z-score [16] | composite z-score [17] | composite z-score [18] | composite z-score [19] | composite z-score [20] |
| --- | --- | --- | --- | --- | --- | --- | --- | --- | --- | --- | --- | --- | --- | --- | --- | --- | --- | --- | --- | --- |
| COc1ccc([Si](C)(C)[C@@H]2[C@@H](CC(=O)N(CCO)Cc3ccccc3)O[C@]3(C(=O)N(Cc4cccc(N5CCOC5=O)c4)c4ccccc43)[C@H]2C)cc1 | 1.55 | -0.757 (inactive) | -0.21 (inactive) | 2.11 (inactive) | 1.96 | 1.37 (inactive) | -0.349 | 0.726 | 0.733 | -0.129 | 1.07 | -0.178 | -0.29 | -0.244 (inactive) | 0.386 | 0.688 | 0.41 | 0.468 | 0.291 | 0.523 |
| O=C1C2C=CC(C(O)c3ccc(F)cc3)N(n3cnnc3)C2C(=O)N1Cc1ccccc1 (stereo not given) | -0.301 | 0.271 (inactive) | 0.767 (inactive) | -0.1 (inactive) | 1.05 | -0.997 (inactive) | 0.0137 | -0.685 | -0.874 | -0.208 | -0.284 | 0.158 | 0.384 | -0.284 (inactive) | -0.429 | -0.858 | -0.273 | -0.0469 | -0.44 | 1.12 |
| COCCOC(=O)N1C(=O)[C@@]2(c3cc(C#Cc4ccc(OC)cc4)ccc31)[C@H](c1ccc(O)cc1)N1[C@H](c3ccccc3)[C@H](c3ccccc3)OC(=O)[C@H]1[C@@H]2C(=O)N1CCCCCCC1 | 0.632 | -0.158 (inactive) | -0.239 (inactive) | 1.47 (inactive) | 1.46 | -0.0793 (inactive) | 1.43 | 0.332 | 0.0324 | 0.642 | 0.447 | 1.81 | 1.36 | 1.5 (inactive) | 0.506 | -0.151 | -0.191 | 0.859 | 0.423 | 1.31 |
| CC(C)N1C(=O)C[C@@](C(=O)NCCCN(C)C)(c2ccc([N+](=O)[O-])cc2)[C@H]1c1ccc(CO)cc1 | -0.139 | -0.768 (inactive) | -1.42 (inactive) | -0.525 (inactive) | 0.349 | -1.41 (inactive) | -0.0221 | -0.131 | -0.233 | -0.124 | -0.133 | -0.253 | 0.692 | 0.313 (inactive) | -0.532 | -0.777 | -0.496 | -0.309 | -0.197 | 0.698 |
| COC(=O)[C@@]1(Cc2ccc(OC)cc2)[C@H]2c3cc(C(=O)N(C)C)n(CCO)c3C[C@H]2CN1C(=O)c1ccccc1 | -1.15 | -0.809 (inactive) | 0.142 (inactive) | -0.14 (inactive) | 1.96 | -0.285 (inactive) | 0.333 | -1.13 | -0.175 | -0.0521 | 0.137 | 1.14 | 1.27 | 0.994 (inactive) | 0.0882 | -0.402 | -0.735 | -0.42 | -1.18 | 1.07 |
| COC1OC[C@]2(C)[C@H]3C4=C(CN2C(=O)OC(C)(C)C)[C@H](C)C(CO)C(CO)C4CC[C@@H]13 (stereo not given in full) | 1.18 | 0.58 (inactive) | 1.22 (inactive) | 0.867 (inactive) | 3.44 | -0.172 (inactive) | 0.858 | -0.05 | 0.96 | 0.187 | 0.422 | 1.39 | 1.52 | 2.09 (inactive) | 0.513 | 1.18 | 0.0188 | 0.823 | -0.362 | 1.17 |
| COc1cc(CO)cc(I)c1O[C@H]1C=C(C(=O)NCCO)C[C@@H](NCc2ccc(F)cc2)[C@@H]1O | 1.07 | 1.41 (inactive) | -9.13 (active) | 0.388 (inactive) | -0.135 | 0.944 (inactive) | -0.109 | 0.938 | 0.305 | -0.128 | 0.935 | -0.197 | -0.162 | -1.05 (inactive) | 1.43 | 0.191 | -0.0831 | 0.991 | 0.978 | -0.144 |
| C[N+](C)(C)CCCCCCNC(=O)[C@H]1C[C@H]2C(=O)NCC(=O)N2[C@H]1c1ccc(O)cc1 | 1.46 | -0.374 (inactive) | 0.332 (inactive) | -0.489 (inactive) | 2.88 | 0.376 (inactive) | -0.413 | 1.6 | 1.05 | -0.12 | 1.51 | -0.34 | -0.592 | -0.271 (inactive) | 1.35 | 0.846 | 0.056 | 1.42 | 0.687 | -0.253 |
| NCCCCCNC(=O)[C@@H]1C[C@@H]2C(=O)NCC(=O)N2[C@@H]1c1cccc(OCCO)c1 | 1.44 | -0.0012 (inactive) | -0.926 (inactive) | 0.267 (inactive) | 1.32 | 2.01 (inactive) | 0.086 | 1.35 | 0.712 | -0.0158 | 1.06 | 0.237 | 0.0759 | -0.852 (inactive) | 1 | 1.26 | 0.396 | 0.669 | 1.05 | 0.732 |
| O=C1NC(=O)C2C1C=CC(C(O)c1ccco1)N2Nc1ccccn1 (stereo not given) | 0.184 | 0.493 (inactive) | 0.652 (inactive) | 0.637 (inactive) | 0.147 | -0.87 (inactive) | -0.121 | -0.119 | -0.509 | -0.0259 | 0.76 | -0.0191 | 0.0668 | 1.69 (inactive) | 0.32 | 0.03 | 0.217 | -0.374 | -0.172 | 1.01 |
